Measured values reported in PubChem BioAssay (NCATS).
Unmarked numbers belong to inactive results. Results filed as inconclusive are left out. A call without a number means that no potency is given here. Active and inactive are the calls of the source. Calls follow the shape of the dose curve; as a rule, active = well fitted curve in the direction sought with a large enough effect; inconclusive = small, poorly fitted or top-dose-only effect, or another doubt; inactive = no such curve, though single readings can be large; an effect the other way counts as inactive or inconclusive. Numbered stars: 1 amine (or outer) side, 2 acyl side, 3 side chain; on linkers, the order of the positions; unused ones are H or OH. Bridge positions count the residues as written; N and C are the ends. Square brackets hold non-standard residues; d marks the D form. Peptide text beside a SMILES is read from it. ξ: configuration not given here. Phe(3R-OH) = O=C([C@@H](N[*:1])[C@H](O[*:3])c1ccccc1)[*:2]; NMeTrp(4-OMe) = CN[C@@H](Cc1c[nH]c2cccc(OC)c12)C(=O)O; ξThr(3R)(O-yl) = C[C@@H](O[*:3])C(N[*:1])C(=O)[*:2]; NMeThr(3ξ) = CN[C@H](C(=O)O)C(C)O; NMeL = CN[C@@H](CC(C)C)C(=O)O; NMeV = CN[C@H](C(=O)O)C(C)C; ξIle = CC[C@H](C)C(N)C(=O)O; ξV = CC(C)C(N)C(=O)O

Assays:
[1] = OV-SAHO Cancer Cell Toxicity qHTS against the NCATS CANVASS Library (AID 1347348); also: series mostly up to about 38 µM; nearly all actives have a fitted effect of over 55% in size
Procedure, shortened: (§1)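 Cells were seeded at 1000 per well, allowed 4 h at 37 degrees C/5% CO2, then pin-treated with an 11-point compound series. After 72 h, viability was read as CellTiter-Glo luminescence following 15min at room temperature.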

[2] = SW1088 Cancer Cell Toxicity qHTS against the NCATS CANVASS Library (AID 1347350); also: nearly all actives have a fitted effect of over 75% in size
Procedure, shortened: as §1

[3] = HPAF-II 24hr Apoptosis Induction qHTS against the NCATS CANVASS Library (AID 1347356)
Procedure, shortened: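 Caspase-Glo 3/7 luminescence, read after 15 min room-temperature development, measures apoptosis in HPAF-II cells treated 24 h at 37 degrees C with an 11-point concentration series; 500 cells/well; doxorubicin control.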

[4] = HPAF-II 12hr Apoptosis Induction qHTS against the NCATS CANVASS Library (AID 1347358)
Procedure, shortened: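 Caspase-3/7 activation by DEVD-substrate luminescence (Caspase-Glo 3/7, 15 min, room temperature) after a 12-hour compound exposure in 11 concentrations, of HPAF-II pancreatic cells seeded at 500/well in DMEM with 10% FBS.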

[5] = HEK293 24hr Apoptosis Induction qHTS against the NCATS CANVASS Library (AID 1347359)
Procedure, shortened: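 Caspase-3/7 activation measured as luminescence from the DEVD-based Caspase-Glo reagent, 15 min at room temperature, following 24-hour compound treatment of HEK293 cells.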

[6] = tested on: NAD(P)H diaphorase (Clostridium kluyveri); test: Diaphorse counterscreen qHTS: Assay Interference Panel against the NCATS CANVASS Library (AID 1347362)
Procedure, shortened: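 Counterscreen for coupling-enzyme interference: resorufin fluorescence from resazurin/NADH turnover, read after 5 min at room temperature. Compounds were tested over an 11-point series after 15 min dark preincubation with diaphorase in PBS-Tween.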

[7] = molecular target: Luciferin 4-monooxygenase (Photinus pyralis) (UniProt P08659); test: Firefly luciferase counterscreen qHTS: Assay Interference Panel against the NCATS CANVASS Library (AID 1347363); also: series mostly up to about 57 µM
Luciferin 4-monooxygenase (Photinus pyralis), sequence (P08659 whole entry, looked up): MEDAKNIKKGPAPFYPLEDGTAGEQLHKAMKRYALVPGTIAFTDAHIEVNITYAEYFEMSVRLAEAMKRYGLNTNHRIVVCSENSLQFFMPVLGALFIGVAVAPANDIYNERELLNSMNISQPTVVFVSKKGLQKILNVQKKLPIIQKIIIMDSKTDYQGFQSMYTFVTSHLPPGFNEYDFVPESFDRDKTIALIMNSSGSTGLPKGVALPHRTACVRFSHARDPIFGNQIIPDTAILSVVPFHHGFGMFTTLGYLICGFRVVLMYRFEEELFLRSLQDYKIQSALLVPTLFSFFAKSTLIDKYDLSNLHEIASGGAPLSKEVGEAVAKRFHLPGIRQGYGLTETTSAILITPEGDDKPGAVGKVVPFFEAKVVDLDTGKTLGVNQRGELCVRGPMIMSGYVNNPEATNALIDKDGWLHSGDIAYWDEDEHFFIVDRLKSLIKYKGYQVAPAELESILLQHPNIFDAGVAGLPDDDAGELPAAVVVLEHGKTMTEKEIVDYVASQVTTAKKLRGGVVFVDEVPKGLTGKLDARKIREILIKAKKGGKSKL
Procedure, shortened: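 Luminescence inhibition readout: compounds (11-point qHTS) sat 15 min at room temperature with substrate mix (0.013 mM luciferin and ATP), then firefly luciferase was added and signal read 5 min later.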

[8] = KB-8-5-11 Cancer Cell Toxicity qHTS against the NCATS CANVASS Library (AID 1347364); also: nearly all actives have a fitted effect of over 75% in size
Procedure, shortened: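 Viability read as CellTiter-Glo luminescence after 72 h at 37 °C, 5% CO2. 11-point compound series on 500 KB-8-5-11 cells/well in DMEM/10% FBS. Follow-up plating included 1 uM tariquidar in the medium.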

[9] = KB-3-1 Cancer Cell Toxicity qHTS against the NCATS CANVASS Library (AID 1347366); also: nearly all actives have a fitted effect of over 75% in size
Procedure, shortened: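 500 KB-3-1 cells/well; compounds pin-transferred, 11-pnt series; 72 hr, 37C/5% CO2; CellTiter-Glo, 10 min RT; luminescence read-out.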

[10] = molecular target: Nuclear receptor subfamily 1 group I member 3 (Homo sapiens) (UniProt Q14994); test: qHTS for Constitutive Androstane Receptor (CAR) Antagonist screened against the NCATS CANVASS Library (AID 1347372);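 also: cells stimulated with 50 nM CITCO agonist so inhibition reflects antagonism; series mostly up to about 46 µM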
Nuclear receptor subfamily 1 group I member 3 (Homo sapiens), sequence (Q14994 whole entry, looked up): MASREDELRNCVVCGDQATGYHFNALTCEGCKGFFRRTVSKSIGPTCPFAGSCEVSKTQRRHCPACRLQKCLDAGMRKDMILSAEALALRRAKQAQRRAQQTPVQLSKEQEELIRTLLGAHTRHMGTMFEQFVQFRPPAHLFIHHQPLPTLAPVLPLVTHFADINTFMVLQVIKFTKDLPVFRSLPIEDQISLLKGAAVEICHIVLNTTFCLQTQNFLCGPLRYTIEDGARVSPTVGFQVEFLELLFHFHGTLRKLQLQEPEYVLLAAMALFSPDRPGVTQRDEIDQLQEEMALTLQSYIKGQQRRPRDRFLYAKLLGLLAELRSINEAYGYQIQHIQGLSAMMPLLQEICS
Procedure, shortened: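 Antagonist mode: compound added alongside 50 nM CITCO to HepG2-hCAR-CYP2B6 reporter cells, 24hr at 37C. Viability by CellTiter-Fluor fluorescence, then CAR-driven luciferase by ONE-Glo luminescence.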

[11] = qHTS for Hypoxia signaling pathway (HIF-1) agonists against the NCATS CANVASS Library (AID 1347375)
Procedure, shortened: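 Beta-lactamase reporter under HRE control in ME-180 cells; compounds (11-point qHTS series) added after 5 hrs plating, then 17 hrs at 37C. FRET substrate read after 2 hr; same-well CellTiter-Glo luminescence gave viability and normalization.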

[12] = 10-beta competent E. coli microbial cell viability qHTS against the NCATS CANVASS Library (AID 1347376); also: series mostly up to about 46 µM
Procedure, shortened: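 Read-out: BacTiter-Glo ATP luminescence, taken 20 min after reagent addition. Beforehand, 10-beta competent E. coli at 0.2 OD had been incubated overnight at 37C with compounds at 11 concentrations.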

[13] = DH5-alpha competent E. coli microbial cell viability qHTS against the NCATS CANVASS Library (AID 1347377); conditions: outcome: dose series up to 46.1 µM unless noted
Procedure, shortened: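 Bacterial viability as ATP-dependent luminescence (BacTiter-Glo), read after overnight 37 °C exposure of DH5-alpha competent E. coli to compounds in 11-point titration.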

[14] = qHTS for H2AX Agonists against the NCATS CANVASS Library (AID 1347378)
Procedure, shortened: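 TR-FRET readout (ex 320 nm, em 665/620 nm ratio) of phospho-H2AX (S139) in CHO-K1 lysates. Cells treated 3 hr at 37C with compound titration, 0.76% DMSO; lysis 30 min, antibody detection 24 hr at RT.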

[15] = qHTS for Activators of p53 Stress Response Pathway screened against the NCATS CANVASS Library (AID 1347388)
Procedure, shortened: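 Beta-lactamase reporter driven by p53 response elements in HCT-116 cells, read as the 460 nm/530 nm emission ratio after CCF4 loading, following 16 h of exposure to an 11-point series. Cell viability was measured in the same wells by CellTiter-Glo luminescence.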

[16] = qHTS assay for small molecule disruptors of mitochondrial membrane potential screened against the NCATS CANVASS Library (AID 1347389); also: nearly all actives have a fitted effect of over 60% in size; also: potency is read from the fitted curve at half-maximal effect
Procedure, shortened: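 Mitochondrial membrane potential in HepG2: 1 h compound treatment (11-point concentration series), 30 min m-MPI dye at 37C, then dual fluorescence of J-aggregates (ex 540/em 590) and monomers (ex 490/em 535); lower red/green ratio indicates depolarization.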

[17] = Secretion counterscreen for inhibitors of the SERCaMP assay screened against the NCATS CANVASS Library (AID 1347390);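 also: light from luciferase secreted into medium read as a measure of general secretion; series mostly up to about 77 µM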
Procedure, shortened: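 Luminescence from constitutively secreted GLuc in SH-SY5Y-GLuc STOP cells, read after coelenterazine addition, served as read-out. Compounds tested 0.001 - 77 uM for 20 h at 37C; Brefeldin A as positive control.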

[18] = qHTS for activators of dead-cell proteases activity screened against the NCATS CANVASS Library (AID 1347392);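 also: luminescence from protease leaking out of membrane-damaged cells cleaving impermeant substrate; rising signal means more cytotoxicity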
Procedure, shortened: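 Luminescent dead-cell protease readout (AAF-aminoluciferin, 15 min, room temperature) after 5 h compound treatment of HepG2 cells (2000/well, pre-attached 18 h). Eleven concentrations.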

[19] = qHTS for inhibitors of Wild type Zika virus screened against the NCATS CANVASS Library (AID 1347396);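 also: ATP luminescence of surviving cells so rescue from viral cell killing; series mostly up to about 46 µM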
Procedure, shortened: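 Using ATP-based luminescence (CellTiter Glo), this screen scores rescue of Vero 766 cells from wild-type Zika killing at 72 h post-infection. Compounds are tested in a concentration series.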

[20] = Viability qHTS for inhibitors of the SERCaMP assay screened against the NCATS CANVASS Library (AID 1347400); also: series mostly up to about 92 µM; nearly all actives have a fitted effect of over 70% in size
Procedure, shortened: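 CellTiter-Glo luminescence measured cytotoxicity after 48 h at 37C of compound treatment (11-point series). Cells were SH-SY5Y-GLuc SERCaMP MJH297 derivatives, seeded at 1000 per well 4 h beforehand.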

SMILES | Potency [1] | Potency [2] | outcome [3] | Potency [4] | Potency [5] | Potency [6] | Potency [7] | Potency [8] | Potency [9] | Potency [10] | Potency [11] | outcome [12] | outcome [13] | Potency [14] | Potency [15] | Potency [16] | Potency [17] | Potency [18] | Potency [19] | Potency [20]
O=C(O)[C@@]12CO[C@@]3(O)C4CCN(CC[C@H]31)[C@H]4c1c2[nH]c2ccccc12 | inactive | inactive | inactive | inactive | inactive | inactive | inactive | inactive | inactive | inactive | inactive | inactive | inactive | inactive | inactive | inactive | inactive | inactive | inactive | inactive
CC[C@H](C)C(NC(=O)[C@@H](NC)C(C)C)C(=O)NC1C(=O)N(C)[C@@H](C(C)O)C(=O)N[C@@H](C(C)C)C(=O)N(C)[C@@H](CC(C)C)C(=O)NC(C(C)C)C(=O)N(C)[C@@H](C(C)C)C(=O)N(C)[C@@H](Cc2c[nH]c3cccc(OC)c23)C(=O)N[C@@H](C(C)C)C(=O)N[C@@H]([C@H](O)c2ccccc2)C(=O)N[C@@H](C(C)C)C(=O)O[C@@H]1C (stereo partly drawn) (H-[NMeV][ξIle][ξThr(3R)(O-yl)][NMeThr(3ξ)]V[NMeL][ξV][NMeV][NMeTrp(4-OMe)]V[Phe(3R-OH)]V; ester 3-C) | inactive | inactive | inactive | inactive | inactive | inactive | inactive | inactive | inactive |  | inactive |  | inactive | inactive | inactive | inactive | inactive | inactive | inactive | inactive
C[C@@H]1C[C@H]2C[C@]3(CCCCN3C)[C@@H]3C[C@H]2[C@H](C1)N(C)C3 | inactive | inactive | inactive | inactive | inactive | inactive | inactive | inactive | inactive | inactive | inactive | inactive | inactive | inactive | inactive | inactive |  | inactive | inactive | 
C[C@@H](CCC[C@]1(C)C(=O)C=C[C@]23C[C@H]4C[C@H](O[C@@]4(C)C2)C31)C(=O)N[C@@H](CO)C(=O)O (stereo partly drawn) | inactive | inactive | inactive | inactive | inactive | inactive | inactive | inactive | inactive | inactive | inactive | inactive | inactive | inactive | inactive | inactive | inactive | inactive | inactive | inactive
COc1cc(O)c2c3c(c(O)cc(C)c13)C(=O)OC2 | inactive | inactive | inactive | inactive | inactive |  | inactive | inactive | inactive | inactive | inactive | inactive | inactive | inactive | inactive | 18.6 µM (active) | inactive | inactive | inactive | inactive
C=C1/C=C\C(CCC)=C\c2csc(n2)C(C)NC(=O)C[C@@]2(CC(=O)O)CCC(=C)[C@H](C1)S2 (stereo partly drawn) | inactive | inactive | inactive | inactive | inactive | inactive | inactive | inactive | inactive | inactive | inactive | inactive | inactive | inactive | inactive | inactive | inactive | inactive | inactive | inactive
C[C@H]1C[C@@H]([C@@H]2CC[C@]34O[C@H](CC[C@@]35C[C@H](C)C(=O)O5)CN24)OC1=O | inactive | inactive | inactive | inactive | inactive | inactive | inactive | inactive | inactive | inactive | inactive | inactive | inactive | inactive | inactive | inactive |  | inactive | inactive | inactive
CC1(C)[C@H](Br)CC[C@]23C[C@]4(C)C(=O)CC12C[C@H]34 | inactive | inactive | inactive | inactive | inactive | inactive | inactive | inactive | inactive | inactive | inactive | inactive | inactive | inactive | inactive | inactive | inactive | inactive | inactive | inactive
COc1cc(/C=C2/C(=O)N(c3ccc(O)cc3C(=O)O)[C@H](c3ccc(O)c(OC)c3)C2C(=O)Nc2ccc(O)cc2C(=O)O)ccc1O (stereo partly drawn) | inactive | inactive | inactive | inactive | inactive | inactive | inactive | inactive | inactive | inactive | inactive | inactive | inactive | inactive | inactive | inactive | inactive | inactive | inactive | inactive
O=C(O)Cc1c[nH]c2ccccc12 | inactive | inactive | inactive | inactive | inactive | inactive | inactive | inactive | inactive | inactive | inactive | inactive | inactive | inactive | inactive | inactive | inactive | inactive | inactive | inactive
C=C1C[C@@]23C=CC(=O)[C@@](C)(CCC(=O)Nc4c(O)ccc(C(=O)O)c4O)C2C[C@@H]1C(O)C3 (stereo partly drawn) | inactive | inactive | inactive | inactive | inactive |  | inactive | inactive | inactive | inactive | inactive | inactive | inactive | inactive | inactive | inactive | inactive | inactive | inactive | inactive
CC(O)/C=C/C1(O)C(C)(C)CC(O)CC1(C)O (stereo not drawn) | inactive | inactive | inactive | inactive | inactive | inactive | inactive | inactive | inactive | inactive | inactive | inactive | inactive | inactive | inactive | inactive | inactive | inactive | inactive | inactive
